Screening results deposited in PubChem by National Center for Advancing Translational Sciences (NCATS).
Cruzain inh noDet: blocks cruzain activity in detergent-free assay | P25779 | purified cruzain, Z-FR-AMC fluorescence, no detergent | Potency, µM, usual class: inhibitors | hit rate 2.3% among 200,000; further: nearly all actives have a fitted effect of over 40% in size
Target sequence (P25779 123-467 limits assumed): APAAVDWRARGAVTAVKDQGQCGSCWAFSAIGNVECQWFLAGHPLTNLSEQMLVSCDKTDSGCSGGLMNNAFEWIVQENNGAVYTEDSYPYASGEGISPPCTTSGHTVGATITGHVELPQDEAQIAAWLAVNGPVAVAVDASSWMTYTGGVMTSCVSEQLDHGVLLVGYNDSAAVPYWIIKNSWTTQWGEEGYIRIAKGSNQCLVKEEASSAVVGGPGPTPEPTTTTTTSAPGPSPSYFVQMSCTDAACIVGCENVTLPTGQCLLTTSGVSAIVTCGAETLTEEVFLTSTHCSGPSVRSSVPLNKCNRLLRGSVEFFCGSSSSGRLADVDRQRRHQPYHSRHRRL
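Detergent-free condition (0.00005% Triton X-100) in acetate buffer pH 5.5 with DTT. 1.5 nM enzyme and compound were pre-mixed 15 min, then 2 uM Z-FR-AMC substrate added; reaction progress from fluorescence change between first and third reads (60 s).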
Cruzain Triton: blocks cruzain activity in presence of Triton detergent | purified cruzain, Z-FR-AMC fluorescence, 0.01% Triton | P25779 | AID 1478 | hit rate 0.43% among 200,000 | Potency, µM, hits mostly inhibitors; further: nearly all actives have a fitted effect of over 40% in size
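In this qHTS format, compounds are incubated with 1.5 nM cruzain for 15 min at room temperature before 2 uM Z-FR-AMC is added. Release of AMC is followed at 360/450 nm, and progress is taken as the 60 s fluorescence difference.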
Of the large screens only hits and unclear results are named; the others gave an inactive call. This is a sample that favours compounds with a hit; in the whole collection about 2.5% have one here. The call rests on the fitted dose curve; in most records, active means well fitted curve in the direction sought with a large enough effect; inconclusive means small, poorly fitted or top-dose-only effect, or another doubt; inactive means no such curve, though single readings can be large; an effect the other way counts as inactive or inconclusive.

O=C(Nc1ccc(F)cc1)c1ccc(COc2ccccc2)cc1	Cruzain inh noDet 13µM
CCOC(=O)Cc1c(C)nc2c(-c3ccc(Cl)cc3)c(C(F)(F)F)nn2c1C	none
COc1ccc(NC(=O)c2ccc3c(SCC(=O)O)c4c(nc3c2)CCC4)c(OC)c1	Cruzain inh noDet inconclusive
O=C(CSc1ncc(S(=O)(=O)c2ccc(Cl)cc2)c(=O)[nH]1)Nc1cccc(C(F)(F)F)c1	Cruzain Triton inconclusive
COc1ccc(-c2csc(N(Cc3ccccc3)C(=O)COc3ccc(Cl)cc3)n2)cc1	Cruzain inh noDet 6.3µM
O=C(NC(=S)Nc1ccc(NC(=O)c2cccs2)cc1)c1cc2ccccc2o1	Cruzain inh noDet inconclusive
O=S(=O)(c1ccccc1)N1CCN(c2nc3ccccc3s2)CC1	none
CCOC(=O)c1cc(-c2ccccc2)n(CC(=O)Nc2cccc(OC)c2)c1C	none
Cc1ccccc1C(=O)NC(=S)Nc1sc2c(c1C#N)CCC(C)C2 (stereo not drawn)	Cruzain inh noDet 15.8µM
CSc1nc(NCc2ccco2)c2sc3nc(C(C)C)c4c(c3c2n1)CC(C)(C)OC4	none
CCOC(=O)c1cc(S(=O)(=O)Nc2cc(F)ccc2C)[nH]n1	none
O=S(=O)(NCCc1cn2ccccc2n1)c1ccc(F)c(C(F)(F)F)c1	Cruzain Triton 25µM
CCOc1ccccc1C(=O)Nc1cc2c(cc1N1CCOCC1)n(C)c(=O)n2C	none
COc1ccc2c(c1)c(=O)c(S(=O)(=O)c1ccccc1)cn2CC(=O)Nc1ccc2c(c1)OCO2	none
CCCNC(=O)N1[C@H](c2ccc(C)s2)[C@@H](C)C(=O)[C@@H](C)[C@@H]1c1ccc(C)s1	none
CCOc1ccccc1-n1nnnc1SCC(=O)Nc1cc(C)on1	none
CCc1cccc(CC)c1N(COC)C(=O)Cn1c(C)nc2ccccc21	none
CCOC(=O)C1=C(CN2CCC(C(=O)OCC)CC2)NC(=O)NC1c1ccc(Cl)cc1 (stereo not drawn)	none
Cc1cc(/C=C2\Cc3ccccc3C2=O)c(C)n1-c1ccccc1	Cruzain inh noDet 16µM
COC(=O)c1ccc(C(NC(=O)OCc2ccccc2)/C(=C/[C@@H](C)C(=O)NCc2nc3ccccc3s2)c2cccnc2)cc1 (stereo partly drawn)	Cruzain inh noDet inconclusive
COc1ccc2[nH]c(=O)c(CN(Cc3cccs3)S(=O)(=O)c3cccc4nsnc34)cc2c1	Cruzain inh noDet 32µM
COc1ccc(CNc2nc(-c3ccco3)nn2S(=O)(=O)c2ccc(Cl)cc2)cc1OC	none
CCc1ccc(NC(=O)c2ccc(F)c(S(=O)(=O)N3CCc4ccccc4C3)c2)cc1	Cruzain inh noDet inconclusive
CCc1c(C)c2cc(Cl)c(O)c(CN3CCCCC3)c2oc1=O	Cruzain inh noDet inconclusive, Cruzain Triton 32µM
COc1cc(CNC(=O)c2cnc3c(-c4cccc(C)c4)c(C)nn3c2C)cc(OC)c1OC	Cruzain inh noDet inconclusive
O=C(Nc1ccc(Oc2ccccc2)cc1)c1ccc(F)c(S(=O)(=O)N2CCN(c3ccccc3F)CC2)c1	Cruzain inh noDet 7.9µM
C=CCn1c(SCc2nc3sc4c(c3c(=O)[nH]2)CCCC4)nc2ccccc2c1=O	Cruzain inh noDet 13µM
N#CCCn1c(=O)cnc2cnc(N3CCNCC3)nc21	none
CCc1ccc(NC(=O)c2ccc3c(c2)N(Cc2ccc(C)cc2)CCS3)cc1	Cruzain inh noDet 16µM
COc1cccc(NC(=O)CSc2ncnc3c2oc2ccccc23)c1	none
Cc1cc(C)c(NC(=O)C(C)OC(=O)c2cc(Br)c(Br)s2)c(C)c1 (stereo not drawn)	Cruzain inh noDet 25.1µM
Cc1cc(C)cc(NC(=O)COc2ccc3c(C)c(Cc4ccccc4)c(=O)oc3c2)c1	Cruzain inh noDet inconclusive
Cc1cc(N)ccc1N1CCCC1	Cruzain inh noDet 16µM, Cruzain Triton inconclusive
COc1ccc(-c2csc(NC(=O)c3ccc(S(=O)(=O)N4CCc5ccccc5C4)cc3)n2)cc1	Cruzain inh noDet 5µM
CCNC(=S)NNC(=O)c1cc(-c2ccc(OC)cc2)nc2ccccc12	none
Cc1ccc2c(=O)cc(C(=O)Nc3ccc(S(=O)(=O)N(C)Cc4ccccc4)cc3)oc2c1C	none
Cc1cc2cc(CN(Cc3cccs3)C(c3nnnn3C(C)(C)C)C(C)C)c3nnnn3c2cc1C (stereo not drawn)	Cruzain inh noDet 7.9µM
CCN(CC)CCNC(=O)Cn1ncc2c3ccccc3n(Cc3ccc(Cl)cc3)c2c1=O	none
N=c1oc2cc(O)ccc2cc1C(=O)Nc1nc2ccccc2s1	Cruzain inh noDet 20µM, Cruzain Triton 13µM
CCOC(=O)c1cc(-c2ccccc2)n(-c2cccc(C(=O)Nc3cccc(F)c3)c2)c1C	Cruzain inh noDet 10µM
CCOc1ccc(C(=O)Nc2cc(-c3nc4ccccc4o3)ccc2C)cc1Cl	none
COc1cc2c(cc1NC(=S)NC(=O)c1c(OC)cccc1OC)oc1ccccc12	Cruzain inh noDet 6.3µM
Cc1ccc(C(=O)NCC(c2cccnc2)N2CCc3ccccc32)cc1C (stereo not drawn)	Cruzain inh noDet inconclusive
CCOC(=O)c1c(S(=O)(=O)N2CCCC(C(=O)N3CCN(c4ccccc4)CC3)C2)c(C)n(C)c1C (stereo not drawn)	none
CNC(=O)c1cc2cccc(OC)c2oc1=O	none
c1ccc2c(NCCN3CCOCC3)nc(-c3ccoc3)nc2c1	none
Cc1ccc(S(=O)(=O)N(CC(=O)Nc2ccc(Cl)c([N+](=O)[O-])c2)C2CCCCC2)cc1	Cruzain inh noDet 13µM
CC1=N/C(=C/c2ccc([N+](=O)[O-])cc2)C(=O)N1c1ccc(Cl)cc1Cl	none
COC(=O)c1ccc(OCCOc2ccccc2)cc1	none
CCCCOP(=O)(OCCCC)C(Nc1ccccc1)c1ccc2c(c1)OCO2 (stereo not drawn)	none
CCOc1ccc(C(=O)CSc2nnc3cc(C)c4ccccc4n23)cc1	Cruzain inh noDet inconclusive
Cc1ccc(Cc2cnc(NC(=O)c3ccco3)s2)cc1	none
Nc1nc2c(ncn2C2OC(COC(=O)c3ccccc3)C(OC(=O)c3ccccc3)C2OC(=O)c2ccccc2)c(=O)[nH]1 (stereo not drawn)	Cruzain inh noDet 7.9µM
CN1CCN(c2ncc3nc(-c4cc(F)cc(F)c4)c(=O)n(C4CC4)c3n2)CC1	Cruzain inh noDet inconclusive
O=C(Nc1ccc2nc(SCC(=O)N3CCCc4ccccc43)sc2c1)c1cccc(Cl)c1	Cruzain inh noDet 6.3µM
COc1ccc(N(Cc2ccccc2)C(=O)c2nc(S(C)(=O)=O)ncc2Cl)cc1	none
CC(C)(C)c1ccc(O)c(CN(Cc2cc(C(C)(C)C)ccc2O)c2ccccc2)c1	none
COc1cc2c(cc1NC(=O)/C=C/c1cc(OC)c(OC)c(OC)c1)oc1ccccc12	Cruzain inh noDet inconclusive
Cc1cc(C)c(NC(=O)C2CCN(C(=O)N3CCOc4ccccc43)CC2)c(C)c1	none
CCCCCCOC(=O)C(C#N)c1nc2ccccc2nc1N1CCCCC1 (stereo not drawn)	Cruzain inh noDet 25µM
Cc1ccccc1NC1=C/C(=N\S(=O)(=O)c2cccs2)c2ccccc2C1=O	Cruzain inh noDet inconclusive
Cc1ccc2cc(CN(Cc3cccs3)Cc3nnnn3C(C)(C)C)c3nnnn3c2c1	none
Nc1nc(N)nc(CC(=O)O)n1	none
O=C(Nc1ccc(O)c(-c2nc3ccccc3s2)c1)c1cc(=O)c2ccccc2o1	Cruzain inh noDet inconclusive
CN(Cc1ccco1)c1ncncc1-c1ccccc1Cl	none
O=C(CNC(=O)c1ccco1)OCC(=O)c1cccc2ccccc12	none
CCOC(=O)c1cc(-c2ccccc2)n(-c2cccc(C(=O)Nc3ccc(OC)cc3)c2)c1C	Cruzain inh noDet 25µM
Cc1ccc(S(=O)(=O)c2cn(CC(=O)Nc3ccc(C)c(Cl)c3)c3ccc(C)cc3c2=O)cc1	Cruzain inh noDet inconclusive
Cc1ccc(NC(=O)N2CCC3(CC2)Oc2ccccc2C(=O)N3Cc2ccc(F)cc2)cc1	Cruzain inh noDet inconclusive
N#CC(C(=O)NC1CCCCC1)c1nc2ccccc2nc1N1CCOCC1 (stereo not drawn)	none
N#CC1(Cc2ccccc2)c2ccccc2C=CN1C(=O)c1ccccc1 (stereo not drawn)	none
CC(C)CNC(=O)C(=O)Nc1c2c(nn1-c1ccc(Cl)cc1)CSC2	Cruzain inh noDet inconclusive
